Consider 39 compounds from PubChem BioAssay (NCATS).

Structures are written as SMILES. Where “and” joins values, the source holds several entries; their conditions need not be identical. Equal values may be shown once. Inconclusive results are not listed. Entries that show only a call come without a potency. Calls of active or inactive are those of the source. Calls follow the shape of the dose curve; as a rule, active = well fitted cell-killing curve with a large enough effect; inconclusive = small, poorly fitted or top-dose-only effect; inactive = flat fitted curve, though single readings scatter. Non-standard residues stand in square brackets, D forms with d. Residues, ends and D or L forms follow the SMILES beside them. *: point of attachment. Sta = CC(C)C[C@H](N)[C@@H](O)CC(=O)O; Isovaleryl = CC(C)CC(=O)*
Potency is read from the fitted curve at half-maximal effect.

A short description of this experiment: qHTS of pediatric cancer cell lines to identify multiple opportunities for drug repurposing: Primary screen for TC32 cells (AID 1347089). Also: nearly all actives have a fitted effect of over 60% in size. The note with it: TC32 Ewing sarcoma viability, CellTiter-Glo luminescence, 48 h; series mostly up to 45.8 µM. In a few lines:
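Luminescent ATP read-out (CellTiter-Glo) of metabolically active TC32 cells after 48 h exposure. Concentration-response curves came from 11-point (MIPE, 0.78 nM–46 µM) or 8-point (NPC, 0.59 nM–46 µM) primary titrations; follow-up used 11 points.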
(qHTS replaces the single test concentration by a dilution series.)
As to `O=C(CS(=O)Cc1ccco1)NCC=CCOc1cc(CN2CCCCC2)ccn1` (centres undefined), the Potency entry was “inactive”.

On to `CCC(C)(Oc1ccc(C2(c3ccc(OC(C)(CC)C(=O)O)cc3)CCCCC2)cc1)C(=O)O` (centres undefined), for which the Potency entry was “inactive”. Next, `NC(=O)Cc1cccc(C(=O)c2ccccc2)c1N`: “inactive”. Take `CC(C)[N+]1(C)[C@@H]2CC[C@H]1CC(OC(=O)C(CO)c1ccccc1)C2` (some centres undefined): the Potency result was “inactive”.

Take `O=C(O)c1cn(-c2ccc(F)cc2)c2cc(N3CCNCC3)c(F)cc2c1=O`: the Potency result was “inactive”. With `Cc1cc2c(s1)Nc1ccccc1N=C2N1CCN(C)CC1`, the Potency entry is “inactive”. Then `COc1cc2c(N3CCN(C(=O)Nc4ccc(OC(C)C)cc4)CC3)ncnc2cc1OCCCN1CCCCC1`, with “inactive”; and `CCCc1cc(=O)[nH]c(=S)[nH]1`, with “inactive”. In the case of `CC(C)[C@H](N)C(=O)OCCOCn1cnc2c(=O)[nH]c(N)nc21`, the Potency result is “inactive”. Then `CN(C)C(=O)COC(=O)Cc1ccc(OC(=O)c2ccc(N=C(N)N)cc2)cc1`, with “inactive”; and `COc1ccc(C2(C#N)CCC(C(=O)O)CC2)cc1OC1CCCC1` (centres undefined), with “inactive”. Then `O=C(OC1C[C@H]2CC[C@@H](C1)[N+]21CCCC1)C(O)(c1ccccc1)c1ccccc1` (some centres undefined), with “inactive”. Then `S=c1nc[nH]c2nc[nH]c12`, with 8.36 µM (active) and 20.8 µM (active). With `CCOC(=O)c1c(C)n(C)c2ccc(O)cc12`, the Potency result was “inactive”.

As for `O=C(NC(Cc1cc(=O)[nH]c2ccccc12)C(=O)O)c1ccc(Cl)cc1` (centres undefined), the Potency entry is “inactive”. As to `COc1cc(OC)c(C(=O)CCCN2CCCC2)c(OC)c1`, the Potency result was “inactive”.

Turning to `CCCS(=O)c1ccc2nc(NC(=O)OC)[nH]c2c1` (centres undefined), the Potency entry was “inactive”. Take `N[C@@H](Cc1cc(I)c(Oc2cc(I)c(O)c(I)c2)c(I)c1)C(=O)O`: the Potency result was “inactive”.

As for `N=C(N=C(N)N)N1CCOCC1`, the Potency entry was “inactive”. With `N=C(N)c1ccc2cc(OC(=O)c3ccc(N=C(N)N)cc3)ccc2c1`, the Potency entry was “inactive”. `Cc1ccc(Nc2nccc(N(C)c3ccc4c(C)n(C)nc4c3)n2)cc1S(N)(=O)=O`: the Potency entry is “inactive”. For the compound `Cc1ccc(S(=O)(=O)NC(=O)NN2CC3CCCC3C2)cc1` (centres undefined), the Potency entry is “inactive”.

With `CN(C)c1ccc2nc3ccc(=[N+](C)C)cc-3sc2c1`, the Potency is 16.5 µM (active) and 21 µM (active). On to `COC1=C(OC)C(=O)C(CCCCCCCCCCO)=C(C)C1=O`, for which the Potency entry is “inactive”.

Take `Cn1c(NCCN(CCO)CCCc2ccc([N+](=O)[O-])cc2)cc(=O)n(C)c1=O`: the Potency entry was “inactive”. `CC(C)CC(=O)N[C@H](C(=O)N[C@H](C(=O)N[C@@H](CC(C)C)[C@@H](O)CC(=O)N[C@@H](C)C(=O)N[C@@H](CC(C)C)[C@@H](O)CC(=O)O)C(C)C)C(C)C` (Isovaleryl-VV[Sta]A[Sta]-OH): the Potency entry is “inactive”. For the compound `CC(C)c1nc(CN(C)C(=O)N[C@H](C(=O)N[C@@H](Cc2ccccc2)C[C@H](O)[C@H](Cc2ccccc2)NC(=O)OCc2cncs2)C(C)C)cs1`, the Potency result is “inactive”. `COC(=O)C1=C(C)NC(C)=C(C(=O)OC(C)C)C1c1cccc2nonc12` (centres undefined): the Potency entry is “inactive”. Next, `O=C(NCCO[N+](=O)[O-])c1cccnc1`: “inactive”; `CCN(CC)CCOc1ccc(Cc2ccccc2)cc1`: “inactive”.

Consider `CC(C)c1ccc2oc3nc(N)c(C(=O)O)cc3c(=O)c2c1`, for which the Potency entry is “inactive”. On to `Nc1ccc(S(N)(=O)=O)cc1`, for which the Potency result was “inactive”. On to `CS(=O)(=O)OCCCCOS(C)(=O)=O`, for which the Potency result is “inactive”. In the case of `CC(S)C(=O)NCC(=O)O` (centres undefined), the Potency entry is “inactive”. For the compound `Cc1cc(C2CCCCC2)n(O)c(=O)c1`, the Potency was 7.45 µM (active). On to `CC(=O)Nc1ccc(O)cc1`, for which the Potency result was “inactive”. `Clc1ccc(C(Cn2ccnc2)OCc2ccsc2Cl)c(Cl)c1` (centres undefined): the Potency entry was “inactive”.

As to `CCCCCCCCCCCCCCCCCCCCCCO`, the Potency entry was “inactive”. Next, `Cc1ncc([N+](=O)[O-])n1CC(C)O` (centres undefined): “inactive”.
